From PubChem BioAssay AID2642 (Johns Hopkins Ion Channel Center, 2010) come the findings set out here.

In all, about 310,000 compounds went through this assay and about 3,900 (1.3%) were called active.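 How the source made its calls: active means compounds whose thallium flux B-score, printed positive for inhibition, exceeds three library SD while starting fluorescence stays within three; inactive means the rest.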 The list comes from a sample in which actives are over-represented; it also holds similar structures and randomly drawn compounds.

This assay deals with Potassium voltage-gated channel subfamily KQT member 1 (Homo sapiens) (UniProt P51787). As to the kind of experiment: KCNQ1 potassium current blockers – cell-based, thallium flux, high-throughput, primary screen (AID 2642).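 Further: channel opened by potassium depolarization with thallium stimulus after 20 min compound exposure.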 The settings on record: CHO-K1 KCNQ1, FluxOR thallium flux fluorescence, at 10 µM; hits give high values.
Sequence of Potassium voltage-gated channel subfamily KQT member 1 (Homo sapiens) (P51787 whole entry, looked up): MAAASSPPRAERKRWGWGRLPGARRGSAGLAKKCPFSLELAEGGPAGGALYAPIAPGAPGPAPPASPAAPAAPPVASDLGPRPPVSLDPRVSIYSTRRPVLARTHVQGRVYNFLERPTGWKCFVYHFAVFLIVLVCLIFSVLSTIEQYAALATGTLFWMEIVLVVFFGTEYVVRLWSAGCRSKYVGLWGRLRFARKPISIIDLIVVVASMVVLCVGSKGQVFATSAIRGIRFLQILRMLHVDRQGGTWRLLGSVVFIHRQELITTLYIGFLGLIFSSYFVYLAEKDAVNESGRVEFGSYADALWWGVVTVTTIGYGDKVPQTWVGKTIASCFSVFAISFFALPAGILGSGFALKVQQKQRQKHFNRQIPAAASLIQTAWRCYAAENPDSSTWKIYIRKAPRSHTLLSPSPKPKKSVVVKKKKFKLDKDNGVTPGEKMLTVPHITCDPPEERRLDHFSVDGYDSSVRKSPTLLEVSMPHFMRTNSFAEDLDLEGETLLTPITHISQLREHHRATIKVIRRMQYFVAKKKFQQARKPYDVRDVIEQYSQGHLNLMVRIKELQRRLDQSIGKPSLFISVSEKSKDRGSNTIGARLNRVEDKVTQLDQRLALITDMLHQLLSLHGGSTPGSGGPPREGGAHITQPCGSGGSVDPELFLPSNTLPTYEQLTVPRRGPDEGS
As to `Cc1nc2c(C(=O)NCc3cccs3)cnn2c(C)c1Cc1ccc(F)cc1`, the B-score result was “inactive”.
Consider `CCOC(=O)CN(C(=O)COc1nc(C)cc(C)c1C#N)c1ccc(Cl)cc1`, for which the B-score entry was “inactive”.
Take `CCCn1c(C)cc(/C=C(\C#N)C(=O)OCC(=O)N(C)c2c(N)n(Cc3ccccc3)c(=O)[nH]c2=O)c1C`: the B-score entry is “inactive”.
Take `CC[C@@]12C(=O)N(c3ccccc3)C(=O)N1[C@H](c1ccc(Br)cc1)[C@@H]1C(=O)N(C(C)(C)C)C(=O)[C@@H]12`: the B-score entry is “inactive”.
In the case of `CCCCCC(O)c1cccc(OCc2ccc3ccccc3n2)c1` (stereo not given), the B-score is 6 (active).
In the case of `C=CCn1c(-c2sc(-c3ccccc3)nc2C)n[nH]c1=S` it was “inactive”; in that of `O=C(Nc1ccccc1)Nc1ccccc1C(=O)NCc1ccco1`, “inactive”.
With `CCOc1cccc(=O)c2c(C)n(CC3CCCO3)c(C)c12` (stereo not given), the B-score entry was “inactive”.
With `COc1ccc(CC(=O)Nc2nc(-c3ccc(F)c(F)c3)cs2)cc1OC`, the B-score is 9 (active).
In the case of `O=C(CCNC(=O)c1ccc(Br)cc1)NCCCc1ccccc1`, the B-score result is “inactive”.
`COc1cccc(/C=N/Nc2ncc(C(F)(F)F)cc2Cl)c1O`: the B-score entry was “inactive”.
As for `CCOC(=O)c1sc(NC(=O)CSc2ncccn2)c(C#N)c1C`, the B-score entry was “inactive”.
As for `Cc1cc(N2C(=O)C(O)=C(C(=O)c3ccc(C)o3)C2c2ccc(OCc3ccccc3)cc2)no1` (stereo not given), the B-score entry was “inactive”.
Regarding `O=C1OC(OC(=O)c2ccccc2Br)C(N2CCOCC2)=C1Cl` (stereo not given), the B-score entry was “inactive”.
As to `COc1ccc(NC(=O)CN2C(=O)COc3ccc(S(=O)(=O)N4CCOCC4)cc32)c(OC)c1`, the B-score entry was “inactive”.
Regarding `O=C(c1ccncc1)N1CCN(S(=O)(=O)c2cc(C(F)(F)F)cc(C(F)(F)F)c2)CC1`, the B-score was 6 (active).
In the case of `CCc1cc(C(c2ccccc2OC)N2CCOCC2)c(NC(=O)c2ccccc2)s1` (stereo not given), the B-score is 7 (active).
For `Cc1cccc(CSc2ccc(-c3cccs3)nn2)c1`, the B-score was 7 (active).
Turning to `COC(=O)c1ccc(NC(=O)c2cc(Cl)ccc2OC)cc1`, the B-score result was “inactive”.
Consider `COc1ccc(N(C)S(=O)(=O)c2ccc3c(c2)CC(C)N3C(=O)C2CC2)c(OC)c1` (stereo not given), for which the B-score result was “inactive”.
In the case of `C=CCC1(CC=C)CCCN1C(=O)CC1C(=O)NCCN1Cc1ccccc1OC` (stereo not given), the B-score entry is “inactive”.
For `Cc1ccc2nc(C)c3c(c2c1)N(c1ccccc1)CC3`, the B-score was 7 (active).
Take `CC1(C)CC(=O)C=C(N2CCCC2)C1`: the B-score result was “inactive”.
As to `O=C(Nc1nnc(COc2ccccc2)s1)Nc1ccccc1F`, the B-score entry was “inactive”.
In the case of `O=C(O)c1ccc(OCC2CCCO2)cc1` (stereo not given) it was “inactive”; in that of `O=C(CNS(=O)(=O)c1ccccc1)N1CCN(C(=O)c2ccco2)CC1`, “inactive”.
In the case of `COc1ccc(C)cc1NC(=O)C(Sc1ccccc1)c1ccccc1` (stereo not given) it was 6 (active).
Turning to `O=C(CSc1nnc(SCc2ccc(F)cc2)s1)Nc1ccc(C(=O)O)cc1`, the B-score entry is “inactive”.
Regarding `O=C(c1ccncc1)N1CCN(S(=O)(=O)c2cccc([N+](=O)[O-])c2)CC1`, the B-score result was “inactive”.
For the compound `CN(CCOc1ccc(Br)cc1)CC(=O)Nc1cccc(S(=O)(=O)NC2=NCCC2)c1`, the B-score entry was “inactive”.
In the case of `Cc1ccc(CNC(=O)CSc2nnc3c(n2)[nH]c2ccc(F)cc23)cc1`, the B-score entry was “inactive”.
As to `Cn1nc(C(F)(F)F)cc1-c1ccc(/C=C(\C#N)C(=O)c2cccc(C(F)(F)F)c2)s1`, the B-score is 8 (active).
Consider `CC(=O)N/N=C(\C)c1ccc(Br)cc1Br`, for which the B-score entry was “inactive”.
As for `CC(=O)N1c2ccc(S(=O)(=O)N3CCCC(C(=O)NCc4ccc(Cl)cc4)C3)cc2CC1C` (stereo not given), the entry is “inactive”; as for `COc1cnn(-c2ccc([N+](=O)[O-])cc2)c(=O)c1Cl`, “inactive”.
Turning to `O=C(Nc1ccc2c(c1)OCCO2)C(c1ccc(F)cc1)N1CCCCC1` (stereo not given), the B-score entry was “inactive”.
For the compound `CCOn1c(SC(C)C)nc2ccccc2c1=O`, the B-score result was “inactive”.
Regarding `CC1(C(=O)NCCc2c[nH]c3ccccc23)C=CC2(CCCCC2)N1C(=O)c1ccccc1` (stereo not given), the B-score entry was “inactive”.
Consider `COc1ccc(OC)c(S(=O)(=O)NCCC(C)C)c1`, for which the B-score result is “inactive”.
As for `CCC(C)NC(=O)CN(C1CCCCC1)S(C)(=O)=O` (stereo not given), the entry is “inactive”; as for `Cc1c(Cl)cccc1NC(=O)NCCCN1CCCC1=O`, “inactive”.
Regarding `COc1cc(CC(=O)Nc2nc(-c3ccc(F)c(F)c3)cs2)cc(OC)c1OC`, the B-score entry is “inactive”.
In the case of `COCc1cc(C)nc2sc3c(=O)n(-c4cccc5ccccc45)nnc3c12` it was “inactive”; in that of `CCOC(=O)c1oc2ccccc2c1NC(=O)c1cccs1`, “inactive”; in that of `Cc1ccc(-c2noc(CSc3nnc(-c4ccccc4)n3C)n2)cc1`, “inactive”.
As for `COc1ccc(CNc2ccc3c(c2)CCC3)cc1OC`, the B-score entry is “inactive”.
Consider `CCN(CC)CCN(C(=O)c1ccc(N2C(=O)CCC2=O)cc1)c1nc2cc3c(cc2s1)OCO3`, for which the B-score entry is “inactive”.
Turning to `Cc1cc(Br)ccc1NC(=O)c1cnc(N2CCN(c3ccccn3)CC2)c2ccccc12`, the B-score was 7 (active).
`CCc1ccc2c(c1)C1(NN=C(c3ccccc3)S1)C(=O)N2` (stereo not given): the B-score is 11 (active).
`CCC1Sc2ccc(S(=O)(=O)CCC(=O)NCc3cccs3)cc2NC1=O` (stereo not given): the B-score entry was “inactive”.
As for `COc1cc(NC(=S)NCc2ccco2)c(OC)cc1Cl`, the B-score entry is “inactive”.
As for `COc1ccccc1C(=O)NCCC(=O)NC(C)CCc1ccccc1` (stereo not given), the B-score result is “inactive”.
For `Cc1ccc(S(=O)(=O)N2CCC3(CC2)OCCO3)c(C)c1`, the B-score result is “inactive”.
As for `CCn1cnc2scc(-c3ccc(C)c(C)c3)c2c1=O`, the entry is “inactive”; as for `COc1cc(/C=C(\C#N)c2nc3c(s2)CC(C)CC3)ccc1O` (stereo not given), “inactive”; as for `Cc1nc([N+](=O)[O-])nn1C12CC3CC(CC(Br)(C3)C1)C2`, “inactive”.
Turning to `COC(=O)c1ccc(NC(=O)c2ccccc2NS(=O)(=O)c2ccccc2)cc1`, the B-score entry was “inactive”.
In the case of `O=C(O)CCCCCCCCCC[n+]1ccccc1` it was “inactive”.
As for `COc1ccc(CN(C)C(=O)Cc2c[nH]c3ccccc23)c(OC)c1OC`, the B-score entry is “inactive”.
As for `CCCCOc1ccc(C(=O)NCC(=O)OCC(=O)N2CCN(S(=O)(=O)c3ccc(C)cc3C)CC2)cc1`, the entry is “inactive”.
For `S=C(NCCc1ccccc1)Nc1ccccc1`, the B-score entry is “inactive”.
Consider `CC(=O)Nc1ccc(NC(=O)c2ccc3c(c2)C(=O)N(c2ccccc2C)C3=O)cc1`, for which the B-score entry is “inactive”.
With `Cc1cccc(NC(=O)c2ccc([N+](=O)[O-])o2)c1`, the B-score result was “inactive”.
For the compound `CC1=C(C)CC(C(=O)NNC(=O)c2ccccc2O)C(C(=O)O)C1` (stereo not given), the B-score entry was “inactive”.
As for `COc1ccc(S(=O)(=O)N2CCCCCC2)cc1C(=O)OCC(=O)Nc1cc(C)on1`, the B-score entry is “inactive”.
Take `O=C(Nc1ccccc1N1CCN(C(=O)c2ccccc2)CC1)c1ccco1`: the B-score entry was “inactive”.
In the case of `Cc1cccc(NC(=S)NCc2ccc3[nH]c4c(c3c2)CCCC4)c1` it was 6 (active); in that of `CC(C)CCN(C(=O)c1csnn1)C(C(=O)NC1CCCC1)c1ccccc1` (stereo not given), “inactive”.
Regarding `COc1ccc(NC(=O)C2=CC(c3ccc(OC)c(OC)c3)=NS(=O)(=O)N2C)cc1`, the B-score entry was “inactive”.
Consider `CCOC(=O)/C(C#N)=C/c1ccc(N2CCN(Cc3ccccc3)CC2)cc1`, for which the B-score result was “inactive”.
In the case of `CCc1ccc(NC(=O)NC(C)c2ccc3c(c2)OCO3)cc1` (stereo not given), the B-score entry is “inactive”.
`CN(Cc1ccccc1)C(=O)COC(=O)c1ccccc1Nc1ccccc1`: the B-score entry was “inactive”.
Turning to `Cc1cccc(N2CCN(C(=O)c3cccc(N4C(=O)C5C6C=CC(C6)C5C4=O)c3)CC2)c1C` (stereo not given), the B-score entry was “inactive”.
`O=C(Nc1ccc(Cl)cc1)Nc1ccc(Oc2cccnc2)nc1`: the B-score was 8 (active).
Consider `Cc1ccc(NS(=O)(=O)c2ccc(C(C)(C)C)cc2)cn1`, for which the B-score entry was “inactive”.
As for `c1ccc2c(NC3C4CC5CC(C4)CC3C5)nc(N3CCOCC3)nc2c1` (stereo not given), the entry is “inactive”; as for `O=C(OCC(=O)N(CCc1ccccc1)Cc1ccccc1)c1ccccc1[N+](=O)[O-]`, 6 (active); as for `COc1ccc(NC(=O)c2oc3ccc(S(=O)(=O)N4CCOCC4)cc3c2C)cc1`, “inactive”.
Turning to `NC(=O)c1ccc(NC(=O)COC(=O)C(Cc2ccccc2)NC(=O)c2ccccc2)cc1` (stereo not given), the B-score was 6 (active).
In the case of `CCN1CCN(C(=O)CN(C)S(=O)(=O)c2ccc3ccccc3c2)CC1` it was “inactive”.
For the compound `O=C(CN1C(=O)NC2(CCCC2)C1=O)OCCOc1ccc(F)cc1`, the B-score result is “inactive”.
As for `COc1ccc(N2CCN(C(=O)c3cn(C)c4ccc(S(=O)(=O)N5CCOCC5)cc4c3=O)CC2)cc1`, the entry is “inactive”; as for `CCc1ccc(OCC(=O)NCC(c2ccc(Cl)cc2)N2CCCCC2)cc1` (stereo not given), “inactive”; as for `CCNC(=O)c1ccc(OCC(=O)Nc2ccc(F)cc2)c(OC)c1`, 6 (active).
For `Cn1nc(-c2ccccc2)c(CSc2cccc(Cl)c2)c1Cl`, the B-score is 6 (active).
On to `COCCOC1CCN(C(=O)c2ccc(OC)c(OC3CCN(C(C)C)CC3)c2)CC1`, for which the B-score result is “inactive”.
Regarding `CCCC(=O)N1CCN(c2nnc(-c3ccc(C)cc3)c3ccccc23)CC1`, the B-score is 7 (active).
Consider `Cc1ccc(-c2noc(CN3CCN(Cc4ccccc4)CC3)n2)cc1`, for which the B-score result was “inactive”.
Regarding `CN(C(=O)CCNC(=O)Cn1ccc2ccccc2c1=O)c1ccc(Br)cc1`, the B-score entry was “inactive”.
On to `COCCNC(=O)CN(Cc1ccco1)C(=O)CCC(=O)Nc1nccs1`, for which the B-score entry was “inactive”.
`Cc1ccccc1NC(=O)NCC1CCN(Cc2cccc(Cl)c2)CC1`: the B-score entry was “inactive”.
In the case of `N=c1c2c(-c3ccccc3)c(-c3ccccc3)n(Cc3ccccc3)c2ncn1CCCO` it was 10 (active); in that of `Cc1ccc(N(CC(=O)Nc2cccc(N(C)S(C)(=O)=O)c2)S(C)(=O)=O)cc1`, “inactive”.
In the case of `COc1ccccc1C(c1nnnn1CC1CCCO1)N1CCN(c2ccccc2)CC1` (stereo not given) it was “inactive”; in that of `OC(COc1cccc2ccccc12)CN1CCN(c2ccccn2)CC1` (stereo not given), “inactive”.
For the compound `Cc1ccccc1Cn1c(=O)[nH]c2ccccc21`, the B-score entry was “inactive”.
As for `CCCCSc1[nH]c(=O)c(C(=O)OCC)cc1C#N`, the B-score result was “inactive”.
For `O=C(Nc1nnc(S(=O)(=O)N2CCCCCC2)s1)c1cccc(Br)c1`, the B-score is 7 (active).
For the compound `Cc1cccc(NC(=O)C2CCCN(C(=O)Nc3ccc(F)cc3)C2)c1C` (stereo not given), the B-score result is “inactive”.
For `CCOC(=O)COn1c(=O)c(-c2ccc(OCC)cc2)[n+]([O-])c2ccccc21`, the B-score entry is “inactive”.
With `O=c1c(-c2ccccc2)coc2c(CN3CCOCC3)c(O)ccc12`, the B-score result is “inactive”.
In the case of `COc1c(C)cc(C(=O)C2CCCN(S(=O)(=O)c3c(C)noc3C)C2)cc1C` (stereo not given) it was “inactive”; in that of `FC(F)(F)c1cccc(NC(=S)Nc2cccc(Cl)c2)c1`, 18 (active); in that of `CSC1=N/C(=C\C=C\c2cccs2)C(=O)S1`, “inactive”.
For the compound `CN(Cc1ccc(F)cc1Cl)S(=O)(=O)c1cccs1`, the B-score entry was “inactive”.
